# According to PMC11006913:
# Where a chain is given by its changes, count along the chain named.
# How the values were obtained:
# Assay in all cases: PBM; 200 nM protein, PBS
# Conditions in all cases: dsDNA, one strand shown
# [1] = biological target: HOXC10 (Homo sapiens, UniProt Q9NYD6 254-340)
# [2] = biological target: PRRX1 (Homo sapiens, UniProt P54821 80-166, F113S)
# [3] = biological target: HOXD13 (Homo sapiens, UniProt P35453 263-343, T313R)
# [4] = biological target: HOXD13 (Homo sapiens, UniProt P35453 263-343)
# [5] = biological target: HOXC10 (Homo sapiens, UniProt Q9NYD6 254-340, K271E)
# [6] = biological target: HOXD13 (Homo sapiens, UniProt P35453 263-343, T313A)
# [7] = biological target: PRRX1 (Homo sapiens, UniProt P54821 80-166)
# [8] = biological target: ALX3 (Homo sapiens, UniProt O95076 139-225, N203Q)
# [9] = biological target: ALX3 (Homo sapiens, UniProt O95076 139-225)
# [10] = biological target: ALX3 (Homo sapiens, UniProt O95076 139-225, L168Q)
# [11] = biological target: ALX3 (Homo sapiens, UniProt O95076 139-225, L168V)
# [12] = biological target: ALX3 (Homo sapiens, UniProt O95076 139-225, N203S)
# [13] = biological target: T1, PAX4 (Homo sapiens, UniProt O43316 9-242, R200K)
# T1 sequence: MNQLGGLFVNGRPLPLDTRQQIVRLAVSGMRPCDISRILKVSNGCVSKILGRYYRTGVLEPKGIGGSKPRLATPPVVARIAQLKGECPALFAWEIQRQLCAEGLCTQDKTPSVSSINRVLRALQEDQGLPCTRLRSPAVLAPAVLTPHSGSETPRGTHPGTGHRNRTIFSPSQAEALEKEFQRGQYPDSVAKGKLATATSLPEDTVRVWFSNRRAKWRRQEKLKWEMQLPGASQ
# [14] = biological target: T2, PAX4 (Homo sapiens, UniProt O43316 9-242)
# T2 sequence: T1 sequence with K192R
# [15] = biological target: T3, PAX4 (Homo sapiens, UniProt O43316 9-242, R200Q)
# T3 sequence: T1 sequence with K192Q
# [16] = biological target: T4, PAX4 (Homo sapiens, UniProt O43316 9-242, F177V)
# T4 sequence: T1 sequence with F169V, K192R
# [17] = biological target: T5, PAX4 (Homo sapiens, UniProt O43316 9-242, F177Y)
# T5 sequence: T1 sequence with F169Y, K192R
# [18] = biological target: T6, PAX4 (Homo sapiens, UniProt O43316 9-242, R227W)
# T6 sequence: T1 sequence with K192R, R219W
# [19] = biological target: HOXB6 (Homo sapiens, UniProt P17509 132-218, K202E)
# [20] = biological target: HOXB6 (Homo sapiens, UniProt P17509 132-218)
# [21] = biological target: ALX1 (Homo sapiens, UniProt Q15699 118-204, L144V)
# [22] = biological target: ALX1 (Homo sapiens, UniProt Q15699 118-204, L144R)
# [23] = biological target: ALX1 (Homo sapiens, UniProt Q15699 118-204)
# [24] = biological target: MSX2 (Homo sapiens, UniProt P35548 130-214, R199I)
# [25] = biological target: MSX2 (Homo sapiens, UniProt P35548 130-214)
# [26] = biological target: MSX2 (Homo sapiens, UniProt P35548 130-214, F161Y)
# Sequence of MSX2 (Homo sapiens, UniProt P35548 130-214, F161Y) (P35548 130-214 F161Y): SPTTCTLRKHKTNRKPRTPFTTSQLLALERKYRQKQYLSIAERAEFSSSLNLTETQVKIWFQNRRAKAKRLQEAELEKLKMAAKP
# Sequence of HOXD13 (Homo sapiens, UniProt P35453 263-343, T313A) (P35453 263-343 T313A): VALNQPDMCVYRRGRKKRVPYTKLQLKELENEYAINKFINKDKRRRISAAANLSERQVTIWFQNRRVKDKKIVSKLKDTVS
# Sequence of HOXC10 (Homo sapiens, UniProt Q9NYD6 254-340, K271E) (Q9NYD6 254-340 K271E): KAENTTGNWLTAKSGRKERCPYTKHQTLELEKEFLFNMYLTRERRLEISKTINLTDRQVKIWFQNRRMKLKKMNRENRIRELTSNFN
# Sequence of HOXC10 (Homo sapiens, UniProt Q9NYD6 254-340) (Q9NYD6 254-340): as the sequence (Q9NYD6 254-340 K271E) above, with E18K counted along it
# Sequence of HOXD13 (Homo sapiens, UniProt P35453 263-343) (P35453 263-343): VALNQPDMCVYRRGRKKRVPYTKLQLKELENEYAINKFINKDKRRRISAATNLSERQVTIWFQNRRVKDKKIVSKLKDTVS
# Sequence of HOXD13 (Homo sapiens, UniProt P35453 263-343, T313R) (P35453 263-343 T313R): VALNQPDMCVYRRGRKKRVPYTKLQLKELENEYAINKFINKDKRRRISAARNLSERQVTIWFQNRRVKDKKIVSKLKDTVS
# Sequence of PRRX1 (Homo sapiens, UniProt P54821 80-166, F113S) (P54821 80-166 F113S): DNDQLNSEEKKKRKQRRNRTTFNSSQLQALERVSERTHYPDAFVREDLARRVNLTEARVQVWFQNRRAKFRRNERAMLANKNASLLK
# Sequence of PRRX1 (Homo sapiens, UniProt P54821 80-166) (P54821 80-166): as the sequence (P54821 80-166 F113S) above, with S34F counted along it
# Sequence of HOXB6 (Homo sapiens, UniProt P17509 132-218) (P17509 132-218): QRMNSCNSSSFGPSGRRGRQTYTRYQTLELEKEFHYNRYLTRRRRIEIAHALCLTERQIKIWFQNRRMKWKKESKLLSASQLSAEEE
# Sequence of ALX3 (Homo sapiens, UniProt O95076 139-225, L168Q) (O95076 139-225 L168Q): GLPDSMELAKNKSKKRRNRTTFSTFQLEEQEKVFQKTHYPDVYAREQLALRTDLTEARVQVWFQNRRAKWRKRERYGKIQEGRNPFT
# Sequence of MSX2 (Homo sapiens, UniProt P35548 130-214, R199I) (P35548 130-214 R199I): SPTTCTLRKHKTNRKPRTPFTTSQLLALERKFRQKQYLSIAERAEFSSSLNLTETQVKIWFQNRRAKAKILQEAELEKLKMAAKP
# Sequence of ALX3 (Homo sapiens, UniProt O95076 139-225, L168V) (O95076 139-225 L168V): as the sequence (O95076 139-225 L168Q) above, with Q30V counted along it
# Sequence of ALX3 (Homo sapiens, UniProt O95076 139-225, N203Q) (O95076 139-225 N203Q): as the sequence (O95076 139-225 L168Q) above, with Q30L, N65Q counted along it
# Sequence of ALX3 (Homo sapiens, UniProt O95076 139-225, N203S) (O95076 139-225 N203S): as the sequence (O95076 139-225 L168Q) above, with Q30L, N65S counted along it
# Sequence of ALX1 (Homo sapiens, UniProt Q15699 118-204, L144V) (Q15699 118-204 L144V): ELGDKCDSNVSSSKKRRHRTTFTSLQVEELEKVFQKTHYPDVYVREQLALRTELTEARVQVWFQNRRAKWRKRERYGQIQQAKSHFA
# Sequence of ALX1 (Homo sapiens, UniProt Q15699 118-204) (Q15699 118-204): as the sequence (Q15699 118-204 L144V) above, with V27L counted along it
# Sequence of HOXB6 (Homo sapiens, UniProt P17509 132-218, K202E) (P17509 132-218 K202E): as the sequence (P17509 132-218) above, with K71E counted along it
# Sequence of ALX1 (Homo sapiens, UniProt Q15699 118-204, L144R) (Q15699 118-204 L144R): as the sequence (Q15699 118-204 L144V) above, with V27R counted along it
# Sequence of MSX2 (Homo sapiens, UniProt P35548 130-214) (P35548 130-214): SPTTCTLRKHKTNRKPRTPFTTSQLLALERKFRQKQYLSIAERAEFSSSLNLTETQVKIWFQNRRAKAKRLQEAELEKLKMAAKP
# Sequence of ALX3 (Homo sapiens, UniProt O95076 139-225) (O95076 139-225): as the sequence (O95076 139-225 L168Q) above, with Q30L counted along it
sequence,measurement,setting,value
CTTTATGA,binding signal,[1],"12.2 upbm affinity estimate (log intensity, higher = more binding, comparable within an allelic series)"
same,binding signal,[2],"10 upbm affinity estimate (log intensity, higher = more binding, comparable within an allelic series)"
same,binding signal,[3],"10.5 upbm affinity estimate (log intensity, higher = more binding, comparable within an allelic series)"
same,binding signal,[4],"11.8 upbm affinity estimate (log intensity, higher = more binding, comparable within an allelic series)"
same,binding signal,[5],"11.6 upbm affinity estimate (log intensity, higher = more binding, comparable within an allelic series)"
same,binding signal,[6],"11.5 upbm affinity estimate (log intensity, higher = more binding, comparable within an allelic series)"
same,binding signal,[7],"11.2 upbm affinity estimate (log intensity, higher = more binding, comparable within an allelic series)"
AGCTGGCG,binding signal,[1],"9.96 upbm affinity estimate (log intensity, higher = more binding, comparable within an allelic series)"
same,binding signal,[8],"7.77 upbm affinity estimate (log intensity, higher = more binding, comparable within an allelic series)"
same,binding signal,[5],"9.94 upbm affinity estimate (log intensity, higher = more binding, comparable within an allelic series)"
same,binding signal,[9],"7.78 upbm affinity estimate (log intensity, higher = more binding, comparable within an allelic series)"
same,binding signal,[10],"7.68 upbm affinity estimate (log intensity, higher = more binding, comparable within an allelic series)"
same,binding signal,[11],"7.73 upbm affinity estimate (log intensity, higher = more binding, comparable within an allelic series)"
same,binding signal,[12],"7.86 upbm affinity estimate (log intensity, higher = more binding, comparable within an allelic series)"
CCCCACCG,binding signal,[1],"10.2 upbm affinity estimate (log intensity, higher = more binding, comparable within an allelic series)"
same,binding signal,[13],"9.41 upbm affinity estimate (log intensity, higher = more binding, comparable within an allelic series)"
same,binding signal,[14],"9.56 upbm affinity estimate (log intensity, higher = more binding, comparable within an allelic series)"
same,binding signal,[15],"9.46 upbm affinity estimate (log intensity, higher = more binding, comparable within an allelic series)"
same,binding signal,[16],"9.14 upbm affinity estimate (log intensity, higher = more binding, comparable within an allelic series)"
same,binding signal,[5],"10.1 upbm affinity estimate (log intensity, higher = more binding, comparable within an allelic series)"
same,binding signal,[17],"9.27 upbm affinity estimate (log intensity, higher = more binding, comparable within an allelic series)"
same,binding signal,[18],"9.33 upbm affinity estimate (log intensity, higher = more binding, comparable within an allelic series)"
CGCCCCCG,binding signal,[1],"10 upbm affinity estimate (log intensity, higher = more binding, comparable within an allelic series)"
same,binding signal,[13],"9.05 upbm affinity estimate (log intensity, higher = more binding, comparable within an allelic series)"
same,binding signal,[2],"9.19 upbm affinity estimate (log intensity, higher = more binding, comparable within an allelic series)"
same,binding signal,[14],"9.27 upbm affinity estimate (log intensity, higher = more binding, comparable within an allelic series)"
same,binding signal,[19],"8.93 upbm affinity estimate (log intensity, higher = more binding, comparable within an allelic series)"
same,binding signal,[3],"9.18 upbm affinity estimate (log intensity, higher = more binding, comparable within an allelic series)"
same,binding signal,[15],"9.26 upbm affinity estimate (log intensity, higher = more binding, comparable within an allelic series)"
same,binding signal,[4],"9.19 upbm affinity estimate (log intensity, higher = more binding, comparable within an allelic series)"
same,binding signal,[16],"9.01 upbm affinity estimate (log intensity, higher = more binding, comparable within an allelic series)"
same,binding signal,[5],"9.94 upbm affinity estimate (log intensity, higher = more binding, comparable within an allelic series)"
same,binding signal,[17],"8.92 upbm affinity estimate (log intensity, higher = more binding, comparable within an allelic series)"
same,binding signal,[6],"9.4 upbm affinity estimate (log intensity, higher = more binding, comparable within an allelic series)"
same,binding signal,[18],"9.12 upbm affinity estimate (log intensity, higher = more binding, comparable within an allelic series)"
same,binding signal,[7],"9.18 upbm affinity estimate (log intensity, higher = more binding, comparable within an allelic series)"
same,binding signal,[20],"8.91 upbm affinity estimate (log intensity, higher = more binding, comparable within an allelic series)"
ATTTATAG,binding signal,[1],"12.2 upbm affinity estimate (log intensity, higher = more binding, comparable within an allelic series)"
same,binding signal,[21],"8.9 upbm affinity estimate (log intensity, higher = more binding, comparable within an allelic series)"
same,binding signal,[3],"11.1 upbm affinity estimate (log intensity, higher = more binding, comparable within an allelic series)"
same,binding signal,[22],"9.04 upbm affinity estimate (log intensity, higher = more binding, comparable within an allelic series)"
same,binding signal,[4],"12.1 upbm affinity estimate (log intensity, higher = more binding, comparable within an allelic series)"
same,binding signal,[5],"11.4 upbm affinity estimate (log intensity, higher = more binding, comparable within an allelic series)"
same,binding signal,[6],"11.9 upbm affinity estimate (log intensity, higher = more binding, comparable within an allelic series)"
same,binding signal,[23],"9.11 upbm affinity estimate (log intensity, higher = more binding, comparable within an allelic series)"
AGTCGGCG,binding signal,[1],"10.1 upbm affinity estimate (log intensity, higher = more binding, comparable within an allelic series)"
same,binding signal,[24],"9.6 upbm affinity estimate (log intensity, higher = more binding, comparable within an allelic series)"
same,binding signal,[5],"10.1 upbm affinity estimate (log intensity, higher = more binding, comparable within an allelic series)"
same,binding signal,[25],"9.58 upbm affinity estimate (log intensity, higher = more binding, comparable within an allelic series)"
same,binding signal,[26],"9.6 upbm affinity estimate (log intensity, higher = more binding, comparable within an allelic series)"
